# Values without a mark were called inactive. No rule for the calls is given here.
# Biological target: Pantothenate synthetase (Mycobacterium tuberculosis (strain ATCC 25618 / H37Rv)) (UniProt P9WIL5)
# Test: Recombinant Mtb pantothenate synthetase (PanC) inhibitors, coupled enzyme, confirmatory (AID 375);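 also: 0% = full reaction with vehicle and 100% = no enzyme background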
# Conditions: coupled enzyme assay; at 10 µM, hits give high values
# Chain of Pantothenate synthetase (Mycobacterium tuberculosis (strain ATCC 25618 / H37Rv)) (P9WIL5 whole entry, looked up): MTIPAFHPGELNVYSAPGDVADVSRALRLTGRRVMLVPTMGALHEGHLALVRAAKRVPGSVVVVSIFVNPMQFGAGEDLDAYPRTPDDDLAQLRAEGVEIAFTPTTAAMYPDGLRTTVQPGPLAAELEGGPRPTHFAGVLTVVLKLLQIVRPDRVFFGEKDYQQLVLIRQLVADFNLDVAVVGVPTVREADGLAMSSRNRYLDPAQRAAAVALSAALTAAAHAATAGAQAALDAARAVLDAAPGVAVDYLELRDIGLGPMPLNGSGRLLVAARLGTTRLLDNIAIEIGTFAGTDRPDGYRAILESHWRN
row,Structure (SMILES),inhibition [%]
1,COCCn1c(SCC(=O)Nc2cccc(OC)c2)nnc1-c1ccccc1,4
2,COc1ccc(CCn2c(-c3ccco3)nc3nc4ccccc4nc32)cc1,0
3,CC1=C(C(=O)OC2CCCCC2)C(c2ccc(C)o2)C2=C(CC(C)(C)CC2=O)N1 (centres undefined),0
4,O=C(CCCSc1nc2ccccc2s1)NC1=NCCS1,0
5,CN(C)S(=O)(=O)c1ccc(Oc2ccc(S(=O)(=O)N(C)C)cc2)cc1,4
6,CC1=C/C(=C/N(C)c2ccccc2)C(=O)S1,1
7,CCC(=O)Nc1cccc(Br)c1,2
8,O=C(NCCCN1CCOCC1)c1cc(-c2ccc(O)cc2)on1,0
9,O=C1C(c2ccncc2)=C(O)c2ccccc21,0
10,COc1ccc(C(=O)OC(COc2ccccc2)Cn2ccnc2)cc1 (centres undefined),0
11,CN(C)C=Nc1nonc1N,10
12,CC(=O)NC(=O)NC1CSCC1OC(C)=O (centres undefined),4
13,CC1(C)CC(=O)C(C#N)=C(NCCCO)C1,0
14,CCOC(=O)C1CCN(C(=O)c2ccc(OC)cc2OC)CC1,2
15,CC(C)(C)NCc1cc2ccccc2[nH]c1=O,0
16,CN(C)/C=N/c1ncnc2c1cnn2-c1ccc(C(F)(F)F)cn1,3
17,O=C(NCC1CCCO1)C1CCN(c2ccc(S(=O)(=O)N3CCCC3)cc2)CC1 (centres undefined),0
18,Cc1ccc2nc(NC(=O)C3CCN(S(=O)(=O)c4cccc5nsnc45)CC3)sc2c1,4
19,Cc1cc(C(=O)NCCCN2CCOCC2)n(-c2ccccc2)n1,0

# Reference: PubChem BioAssay
